# CHX counter = counter-screen for Shiga toxin inhibitors: cycloheximide protein synthesis inhibition | cell reporter, cycloheximide protein synthesis inhibition counterscreen | max response, % | 12% of 300,000 active; in the data active = max response mostly above about 13%, no sharp cut-off; inactive = mostly below about 14%; also: read at 38.3 µM for the half of the compounds with a filed dose; 0% is about no effect
# Sm TGR block = S. mansoni TGR enzyme inhibition. purified TGR, DTNB reduction, TNB absorbance 405 nm. Q962Y6. Potency, µM (highest dose often 114 µM), inactives show at the top dose activity change, negative = inhibition, hits mostly inhibitors. AID 485364. 3% of 360,000 active; active = well fitted inhibition curve with a large enough effect; inconclusive = small, poorly fitted or top-dose-only effect; inactive = no such curve, though single readings can be large or run the other way; also: potency is read from the fitted curve at half-maximal effect; % is scaled to controls: 0 for no effect and ±100 for the full control effect; nearly all actives have a fitted effect of over 60% in size
#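 TGR 20 nM + NADPH 100 uM (dispensed conc.), cpd preinc 15 min RT; start with NADPH (500 uM addition) then DTNB (15 mM addition). Kinetic TNB absorbance, 405 nm filter. Four-parameter Hill fit across titration.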
# FMDV antiviral = foot and mouth disease virus antiviral activity. 1.2% of 410,000 active. Potency, µM (highest dose often 57.9 µM), for the others: top-dose activity change, negative = inhibition, most hits filed as inhibitors. FMDV antiviral cell-based qHTS; calls by dose curve; tested in HEK293T cells; also: read-out not given here; potency is read from the fitted curve at half-maximal effect; % is scaled to controls: 0 for no effect and ±100 for the full control effect; nearly all actives have a fitted effect of over 45% in size
# Shiga inhibitor = inhibitors of Shiga toxin in Vero cells | Vero cells, Shiga toxin protein synthesis inhibition reporter | AID 2315 | inhibition, % at 38.7 µM | 9.2% of 290,000 active; in the data active = inhibition mostly above about 28%, no sharp cut-off; inactive = mostly below about 43%; also: 0% is about no effect
# The depositor's hits bear a star; ? = inconclusive; . = not tested or not shown; + = active, no number. The list is not random: actives were taken first. Their share in the collection is about 12%.
SMILES,CHX counter,Sm TGR block,FMDV antiviral,Shiga inhibitor
CN(C)c1ccc(/C=N/NC(=S)NCc2ccco2)cc1,16,-13%,-8%,23*
O=Cc1ccc(-c2ccc(C(=O)O)cc2)o1,35*,-25%,-28%,88*
O=C(COc1ccccc1Cl)Nc1nc(-c2cccs2)cs1,13,8%,-3%,3
CCCCNc1nc(Oc2ccc(OCCC)nn2)nc(N(C)C)n1,.,?,-20%,.
Cc1nn(-c2ccccc2)c(C)c1/C=N/NC(=O)c1cccs1,15*,-20%,21%,26
COc1ccc(-n2c(C)c(C)c3c(NCCCO)ncnc32)cc1,43*,-6%,42%,71*
Cc1cc(CNC(=O)c2cc(COc3ccc(F)c(F)c3)on2)nn1C,46*,7%,15%,64*
O=C(c1cc2ccccc2s1)N1CCOCC1,10,7%,5%,26
Cc1cccc(-c2noc(-c3ccccc3OCC(=O)Nc3ccccc3[N+](=O)[O-])n2)c1,.,-7%,-7%,.
O=C(NN=Cc1ccc(N(CCCl)CCCl)cc1)c1cc(=O)[nH]c(=O)[nH]1,.,.,-18%,.
COc1cc(/C=C2\Oc3cc(O)ccc3C2=O)ccc1O,51*,1%,77%,70*
Cc1ccc2nc(-c3ccc(NC(=O)C(F)(F)F)cc3)sc2c1,.,-6%,-3%,.
Cc1nn(C)c2c1c(-c1ccccc1)cc(=O)n2CC(=O)NC(C)(C)C,.,-11%,-23%,.
O=C(/C=C/c1ccco1)Nc1ccccc1N1CCCCC1,24*,45µM*,-2%,92*
CCC(=O)Nc1ccc(C2C(=O)c3ccccc3C2=O)cc1,25*,-15%,20µM*,35
COC(=O)C(Cc1ccc(OC(=O)c2ccc(C(F)(F)F)cc2)cc1)N1Cc2ccccc2C1=O (stereo not given),43*,-11%,23%,69*
C=Cc1cccc(NC(=O)c2ccc(NC(=O)c3ccco3)cc2)c1,19*,2%,-5%,35*
O=C(NN=Cc1ccccc1O)C1CC1,.,.,8%,.
COc1cc(-c2cc(C)c3cccc(OC)c3n2)cc2c1OCCN(C(=O)CC1NC(=O)c3ccccc31)C2 (stereo not given),.,.,-11%,.
COC(=O)/C=C/COc1ccccc1[N+](=O)[O-],43*,-5%,64%,107*
Cc1ccc(Cn2c(CO)cnc2SCC(=O)Nc2ccc(C)c(Cl)c2)cc1,9,3%,-25%,21
C/C(=N/NC(=O)CNC(=O)c1ccccn1)c1cccc([N+](=O)[O-])c1,-1,20µM*,11%,-10
COc1cc(/C=N/c2oc(-c3ccccc3)cc2C#N)ccc1O,19*,-33%,13%,28
O=C1CCCC/C1=C\Nc1ccccc1C(=O)O,-4,-3%,15%,-8
Cc1ccc(CCC(=O)Nc2ccc(N(C)C)cc2)o1,31*,-2%,38%,54*
SMILES,CHX counter,Sm TGR block,FMDV antiviral,Shiga inhibitor
CCOC(=O)NN=C1CCC(c2ccccc2)CC1 (stereo not given),9.8*,7%,7%,10
O=C1C(Cl)=C(NCC2CCCO2)C(=O)N1C1CCCCC1 (stereo not given),7,-19%,-9%,-6
O=[N+]([O-])c1ccc(/C=N/N/C(=N/c2ccccn2)c2ccccn2)cc1,40*,-2%,.,50
CC(=O)Nc1ccccc1-c1nc2ccccc2n(CC(=O)Nc2cccc(C)c2C)c1=O,.,-2%,0%,.
CCc1ccc(Nc2nc(N)nc(CSc3nc4ccccc4s3)n2)cc1,29,5%,-17%,49*
O/N=C/c1ccccc1OCc1ccc(Cl)cc1,44*,10%,20%,63*
Cc1ccsc1/C=N/NC(=O)CO,-4,.,-10%,-4
Cc1c(C(=O)Nc2cc(F)cc(F)c2)cnn1-c1ccccc1,52*,5%,44%,.
O=C(O)c1ccc2nc(-c3ccco3)c(-c3ccco3)nc2c1,-3,0.5µM*,12%,-17
CCCCOC(=O)Nc1ccc(C)c(Cl)c1,33*,-17%,16%,57*
C[C@H](NC(=O)[C@@H]1Cc2ccccc2CN1)C(=O)Nc1ccc2c(c1)OCO2,30*,-1%,21%,25
O=C(NCCS(=O)(=O)N1CCN(c2ccccc2F)CC1)c1ccccc1C(F)(F)F,.,?,-11%,.
Nc1ccc(-n2nc3ccccc3n2)cc1,.,.,15%,.
Cc1c(NC(=O)c2ccc(Cl)cc2)cc(C(C)C)c(O)c1S(=O)(=O)c1ccccc1,.,3%,39%,.
O=C(OCC#CCSc1nc2ccccc2s1)c1ccco1,37*,0%,50%,69
OCCCNc1nc(-c2ccc(Cl)cc2)nnc1-c1ccccc1,20*,1%,0%,22
COC(=O)c1ccccc1NC(=O)/C=C/c1ccco1,38*,40µM*,24%,53*
Cc1nc2ccc(NC(=O)Nc3ccnc4cccnc34)cc2o1,.,.,9%,.
CCOc1ccc(NC(=O)c2cc(S(=O)(=O)NC3CCCC3)ccc2F)cc1,.,6%,14%,.
Cc1ccc(O)c(-c2cc(-c3ccccc3F)[nH]n2)c1,35*,1%,50%,104*
C=CCn1c(/N=C/c2ccc(N(C)C)cc2)nc2ccccc21,-2,8%,14%,-2
Cc1ccn2c(=O)c(C(=O)NCCc3ccccc3)c(O)nc2c1,.,6%,52%,.
CN(C)S(=O)(=O)c1ccc(C(=O)NCCc2ccco2)cc1,25*,-25%,35%,63*
CCn1c(=O)n(CC)c2cc(N3CCCCC3)c(NC(=O)Nc3cc(C)cc(C)c3)cc21,.,-17%,-25%,.
O=C(Nc1ccc2c(c1)OCCO2)c1ccc(Br)o1,42*,-35%,5%,91*
SMILES,CHX counter,Sm TGR block,FMDV antiviral,Shiga inhibitor
O=C(Nc1ccc(SC(F)F)cc1)C12CCC(CC1)C2,19*,1%,-7%,77*
CCc1cccc(C)c1NS(=O)(=O)c1cc2[nH]c(=O)c(=O)[nH]c2cc1C,.,3%,-15%,.
O=C(Nc1ccc(F)cc1)Nc1nnc(SCC(=O)N2CCCCC2)s1,.,0%,-17%,.
COc1ccc(Cn2cc(S(=O)(=O)c3ccc(C)cc3)c(=O)c3cc(F)ccc32)cc1,.,1%,46%,.
Cc1ccc(S(=O)(=O)n2cccc2/C=C/[N+](=O)[O-])cc1,.,.,16µM*,.
CCN=C(NCC)SC1CC(=O)N(c2ccccc2)C1=O (stereo not given),-6,-28%,7%,-6
CCCSc1nc(-c2ccccc2)[nH]c1S(=O)(=O)c1ccc(C)cc1,.,1%,30%,.
